We go through 39 compounds from PubChem BioAssay (EPA / NIEHS).

“And” between values parts separate entries of the source, which are not always exact repeats. Identical values can stand only once. Records with an inconclusive call do not appear. Where a structure was tested more than once in an assay, its records may differ in their call. The source made the active and inactive calls. The calls were made as follows: active = hit-call score of the fitted dose curve at least 0.9, where 1 is the maximum; inconclusive = response in the unintended direction; inactive = score below 0.9.

The nature of the test: Tanguay_ZF_120hpf_EYE_legacy: (Legacy) Oregon State University Tanguay Lab 120 Hour Post-fertilization zebrafish Assay for Eye Malformation (AID 2283636).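 Also: binary presence or absence of eye malformation scored by brightfield in 120 hpf larvae.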 The method, then: Tanguay_ZF_120hpf_legacy is a whole embryo, multiplexed endpoint assay using zebrafish larvae exposed for 120 hours post fertilization on a 96-well plate.Tanguay_ZF_120hpf_EYE_legacy is one of one assay component(s) measured or calculated from the Tanguay_ZF_120hpf_legacy assay. It is designed to make measurements of zebrafish development as detected with brightfield microscopy of developing zebrafish embryos.Data from the assay component Tanguay_ZF_120hpf_EYE_legacy was analyzed into 1 assay endpoints. This assay endpoint, Tanguay_ZF_120hpf_EYE_legacy, was analyzed in the positive analysis fitting direction relative to DMSO as the negative control and baseline of activity. Using a type of morphology reporter, gain-of-signal activity can be used to understand changes in developmentals as they relate to the whole embryo. To generalize the intended target to other relatable targets, this assay endpoint is annotated to the zebrafish development intended target family, where the subfamily is embryonic eye development.
Zebrafish husbandry: Tropical 5D wild-type adult zebrafish were housed in at an approximate density of 1000 per 100 gallon tank at the Sinnhuber Aquatic Research Laboratory, Oregon State University, Corvallis, OR. Each tank was kept at standard laboratory conditions of 28C on a 14-h light/10-h dark photoperiod in fish water consisting of reverse osmosis water supplemented with a commercially available salt (Instant Ocean). Spawning funnels were placed into the tanks the night prior, and embryos were collected and staged. To increase bioavailability, the chorion was enzymatically removed using pronase (63.6mg/ml, >/= 3.5U/mg, Sigma-Aldrich: P5147) at 4 hours post fertilization (hpf) using a custom automated dechorionator.Chemical exposures: Six hpf dechorionated embryos were placed 1 embryo per well in a 96-well plate prefilled with 90 ul of EM using automated embryo placement systems (AEPS). Ten microliters of each row of dilution plate 2 was added to 2 exposure plates. The final DMSO concentration used was 0.64% (vol/vol). Thirty-two embryos were also exposed to 5uM trimethyltin chloride (positive control). Plates were sealed to prevent evaporation and foil covered to reduce light exposure and kept in a 28C incubator. Embryos were statically exposed until 120 hpf. At 24 hpf, embryos were assessed for photomotor response using a custom photomotor response analysis tool (PRAT) and for developmental toxicity endpoints (MO24: mortality at 24 hpf, DP: developmental progression, SM: spontaneous movement, and NC: notochord distortion). At 120 hpf, locomotor activity was measured using Viewpoint Zebralab and assessed for 18 endpoints. Zebrafish acquisition and analysis program (ZAAP), a custom program designed to inventory, acquire, and manage zebrafish data, was used to collect developmental endpoints as either present or absent (i.e., binary responses were recorded). If mortality occurred for an embryo (at either 24 or 120 hpf), the non-mortality endpoints were not measured.
With `C[C@]12CC[C@@H]3c4ccc(O)cc4C[C@@H](CCCCCCCCCS(=O)CCCC(F)(F)C(F)(F)F)[C@H]3[C@@H]1CC[C@@H]2O` (stereo not given in full), the compound was called inactive.

In the case of `O=C(c1ccc(O)cc1O)c1ccc(O)cc1O`, the result was inactive.

In general, AC50 refers to the concentration giving half of the maximal activity seen. Take `N[C@@H](Cc1cc(I)c(Oc2ccc(O)c(I)c2)c(I)c1)C(=O)O`: the concentration at half-maximal activity (AC50) was 2.51 nM (active).

With `CCC(C)OC(=O)N1CCCCC1CCO` (stereo not given), the compound was classed as inactive.

Consider `CSC(=O)c1cccc2nnsc12`, for which the compound was classed as inactive.

For `COC(=O)CSc1cc(N=c2sc(=O)n3n2CCCC3)c(F)cc1Cl`, the call was inactive.

In the case of `O=C(O)C1(C(=O)Nc2ccc(Cl)cc2Cl)CC1`, the call was inactive.

Regarding `CCSC(=O)N(CC(C)C)CC(C)C`, the compound was classed as inactive.

`CCCCC(CC)COC(=O)c1ccccc1C(=O)O` (stereo not given): the call was inactive.

As for `CCOC(=O)NCCOc1ccc(Oc2ccccc2)cc1`, the result was inactive.

`N#CSCSc1nc2ccccc2s1`: the compound was classed as inactive.

With `CCCCC(CC)CN1C(=O)C2C3C=CC(C3)C2C1=O` (stereo not given), the compound was classed as inactive.

For the compound `O=C(O)c1ccccc1`, the compound was classed as inactive.

As to `CC(C)(C)[C@@H](O)[C@@H](Cc1ccc(Cl)cc1)n1cncn1`, the compound was called inactive.

Turning to `Cc1nn(C)c(Oc2ccccc2)c1C=NOCc1ccc(C(=O)OC(C)(C)C)cc1`, the compound was called inactive.

As to `CCOC(=O)COc1cc(-n2ncc(C(F)(F)F)c(C)c2=O)c(F)cc1Cl`, the compound was called inactive.

With `CCCCOC(=O)C(C)Oc1ccc(Oc2ccc(C(F)(F)F)cn2)cc1` (stereo not given), the call was inactive.

Consider `CC1(C)C(C=C(Cl)Cl)C1C(=O)OCc1cccc(Oc2ccccc2)c1` (stereo not given), for which the result was inactive.

For the compound `OB(O)O`, the compound was classed as inactive.

As for `CCCOC(=O)NCCCN(C)C`, the call was inactive.

`O=C(c1ccccc1)C1CCCCC1`: the result was inactive.

In the case of `COCCO`, the compound was called inactive.

In the case of `CC(C)(c1ccc(O)cc1)c1ccc(O)cc1`, the result was inactive; the half-maximal activity concentration (AC50) was 40 µM (active) and 40.1 µM (active).

On to `CCCCCCC(C)OC(=O)COc1nc(F)c(Cl)c(N)c1Cl` (stereo not given), for which the compound was classed as inactive.

With `S=C([S-])NCCNC(=S)[S-].[Mn+2]`, the compound was called inactive.

Consider `C=CCOC(Cn1ccnc1)c1ccc(Cl)cc1Cl` (stereo not given), for which the outcome was inactive.

As to `S=C(S)NCCNC(=S)S.[Mn+2].[S-]C([S-])=NCCN=C([S-])[S-].[Zn+2]`, the call was inactive.

For `CCOC(=O)c1ccc(O)cc1`, the outcome was inactive.

On to `COc1c(Cl)ccc(Cl)c1C(=O)O`, for which the call was inactive.

Take `CCNc1nc(N)nc(Cl)n1`: the call was inactive.

On to `CCN(CC)C(=O)c1cccc(C)c1`, for which the call was inactive.

As for `C#C[C@]1(O)CC[C@H]2[C@@H]3CCC4=CC(=O)CC[C@@H]4[C@H]3CC[C@@]21CC`, the compound was classed as inactive.

Take `CC(C)CCCCCCc1ccc(O)cc1`: the call was inactive.

With `c1ccc2[nH]c(-c3cscn3)nc2c1`, the result was inactive.

As to `CCCOC(=O)c1ccc(C(=O)OCCC)nc1`, the call was inactive.

Take `CC(=O)S[C@@H]1CC2=CC(=O)CC[C@]2(C)[C@H]2CC[C@@]3(C)[C@@H](CC[C@@]34CCC(=O)O4)[C@H]12`: the result was inactive.

Turning to `CCN(Cc1c(F)cccc1Cl)c1c([N+](=O)[O-])cc(C(F)(F)F)cc1[N+](=O)[O-]`, the compound was classed as inactive.

`CCCCCOC(=O)COc1cc(N2C(=O)C3=C(CCCC3)C2=O)c(F)cc1Cl`: the call was inactive.

For the compound `C#CCOC(=O)[C@@H](C)Oc1ccc(Oc2ncc(Cl)cc2F)cc1`, the compound was classed as inactive.
